Reference: PubChem BioAssay (NCI)
Several values for one entry are separate records, joined by “and”; a condition that tells them apart may be missing. Identical values can stand only once. About 83,000 compounds went through this panel and 20% of them were active in at least one assay; those are over-represented in the sample as a whole.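 Treatment: one concentration, 48 hours, 96-well format. Scoring: percent growth, with anything below 10 considered active.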 Values without a mark were called inactive. Activity calls are given as the source filed them.

system: SK-MEL-2 melanoma; assay: NCI-60 one-dose screen, 48 h (100 = growth as untreated, 0 = no growth, -100 = all killed); conditions: 10 µM
Protocol: Growth inhibition of the SK-MEL-2 human tumor cell line is measured as a screen for anti-cancer activity. Cells are grown in 96 well plates and exposed to the test compound for 48 hours. Compounds are tested at a single concentration, which is 10^-5 M for most compounds. The reported endpoint is percent growth (GI% or GIPRCNT), where numbers from 0 - 100% represent growth inhibition, and numbers from -100% - 0 represent cell death. For example, a value of 40 represents 60% growth inhibition. A value of 0 means no net growth occurred over the course of the experiment. A value of -40 indicates 40% of cells at the beginning of the experiment died by the end of the experiment. A value of -100 means all cells are dead at the end of the experiment.
NCI-60 Human Tumor Cell Lines Screen was performed using the standard one-dose NCI protocol, which is described in more detail at https://dtp.cancer.gov/discovery_development/nci-60/default.htm.
Compounds with GIPRCNT values below 10 were considered active. Activity score was based on GIPRCNT using the following formula: […]
Score is 0 for GIPRCNT values of 100 or above, 50 for GIPRCNT values of 0, and 100 for GIPRCNT values of -100.

Row | Compound | growth [%]
1 | S=C(SSC(=S)N1CCCCC1)N1CCCCC1 | 102

same assay, conditions: 10 µM unless noted

Row | Compound | growth
2 | Cc1ccc(C(=O)OC(C(=O)O)C(OC(=O)c2ccc(C)cc2)C(=O)O)cc1 (stereo not given) (tested in a mixture with another compound) | 77.1%
3 | CCCCCCCCCCCC1CCCC(C)N1 (stereo not given) | -7.27% (active)
4 | Oc1cccc2cccnc12 | 99% and 102% and 101%
5 | CCC1(O)CC(OC2CC(N(C)C)C(OC3CC4OC5CC(=O)C(C)OC5OC4C(C)O3)C(C)O2)c2c(cc3c(c2O)C(=O)c2c(O)ccc(O)c2C3=O)C1C(=O)OC (stereo not given) | -54.8% (active)
6 | C[C@]12CC[C@H](O)CC1=CC[C@@H]1[C@@H]2CC[C@]2(C)C(=O)CC[C@@H]12 | 95.3%
7 | CC[C@](O)(C(=O)O)c1cc2n(c(=O)c1CO)Cc1cc3ccccc3nc1-2 | -20.9% (active)
8 | CC[n+]1c(-c2ccccc2)c2cc(N)ccc2c2ccc(N)cc21 | -60.1% (active)
9 | CC[C@@]1(O)C(=O)OCc2c1cc1n(c2=O)Cc2cc3ccccc3nc2-1 | -20.7% (active)
10 | CC(=O)O[C@H]1C[C@@H]2OC3C=C(C)CCC3(C)[C@@]1(C)[C@@]21CO1 (stereo not given in full) | -72.2% (active) and -53.9% (active)
11 | CC[C@@]1(O)C[C@H](OC2CC(N(C)C)C(O)C(C)O2)c2c(O)c3c(c(O)c2[C@H]1OC1CC(N(C)C)C(O)C(C)O1)C(=O)c1cccc(O)c1C3=O (stereo not given in full) | -54.5% (active)
12 | Oc1cc[c]([Hg][Cl])cc1 | 70.2%
13 | COC1CC(CC2CCC(C)C(C(C)C(=O)O)O2)OC2(OC(C)(C3CCC(C)(C4OC(C5OC(O)(CO)C(C)CC5C)CC4C)O3)CC2C)C1C (stereo not given) | -61.3% (active)
14 | COc1ccc(OC)c(/C=C/[N+](=O)[O-])c1 | 1.51% (active)
15 | CCC(=O)OC1CCn2c1nc1c2C(=O)C(C)=C(N2CC2)C1=O (stereo not given) | -43.9% (active)
16 | CO[C@H](/C(C)=C/C=C/C(C)=C/c1coc(C)n1)[C@H](C)[C@H]1C[C@@H](O)[C@@]2(C)O[C@H]2/C=C/[C@@H](C)[C@@H]2C[C@@H](CC(=O)O2)C[C@H]2O[C@@H]2C(=O)O1 | 51.4%
17 | CN1CCN(c2ccc([N+](=O)[O-])c3no[n+]([O-])c23)CC1 | -80.5% (active)
18 | CC[C@@]1(O)C[C@H](OC2CC(N(C)C)C(OC3CC(O)C(OC4CCC(=O)C(C)O4)C(C)O3)C(C)O2)c2c(cc3c(c2O)C(=O)c2c(O)ccc(O)c2C3=O)[C@H]1C(=O)OC (stereo not given in full) | -40.2% (active)
19 | COC1=C(C)C(=O)C2=C(C1=O)C(CO)N1C(C#N)C3CC4C(C1C2N1CCOC41)N3C (stereo not given) | -58.4% (active)
20 | Cc1c(N)nc([C@H](CC(N)=O)NC[C@H](N)C(N)=O)nc1C(=O)N[C@H](C(=O)N[C@H](C)[C@@H](O)[C@H](C)C(=O)N[C@H](C(=O)NCCc1nc(-c2nc(C(=O)NCCC[S+](C)C)cs2)cs1)[C@@H](C)O)C(OC1OC(CO)C(O)C(O)C1OC1OC(CO)C(O)C(OC(N)=O)C1O)c1cnc[nH]1 (stereo not given in full) | 125% [2.5 µM]
21 | NCCc1ccc(OCc2ccccc2)c(OCc2ccccc2)c1 | 87.4%
22 | CC1=C2C(=O)[C@H]3[C@@H](CC=C4C[C@@H](O)CC[C@@]43C)[C@@H]2CC[C@]12O[C@@H]1C[C@H](C)CN[C@H]1[C@H]2C | 2.09% (active)
23 | O=C1c2ccccc2C(=O)C(Cl)C1Cl (stereo not given) | 111%
24 | COc1ccccc1/C=C(/C)[N+](=O)[O-] | 94.8% and 85.9%
25 | CC1=C(CO)C2=C(C)C3(CC3)[C@@](C)(O)C(=O)C2=C1 | -46.8% (active)
26 | Cc1cc(N=Nc2ccccc2C)ccc1N | 127%
27 | CCOC(=O)C(NC(=O)C(Cc1ccc(N(CCCl)CCCl)cc1)NC(C)=O)C(C)C (stereo not given) | 92.7%
28 | C[C@H]1CCC/C=C/[C@@H]2C[C@H](O)C[C@H]2[C@H](O)/C=C/C(=O)O1 | -21.5% (active)
29 | COc1cccc2c1cc([N+](=O)[O-])c1c(C(=O)O)cc3c(c12)OCO3 | 94.4% and 104%

same assay, conditions: 100 µM

Row | Compound | growth
30 | S=C(SSC(=S)N1CCCCC1)N1CCCCC1 | 2.78% (active)
